Among all 300,000 compounds or so, about 4,000 (1.3%) were called active. Shown is part of a subset that was picked to be rich in actives. A number with no mark means an inactive call.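 How the source made its calls: active means mean replicate score, as percent of positive control median, at least 50; inconclusive means mean below 50 but one replicate at or above 50; inactive means mean and every replicate below 50.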
experiment: kanamycin survival loss of SKKanGAS strain – BacTiter-Glo luminescence, streptokinase expression inhibitor project, primary screen (AID 1662);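 further: strain carries kanamycin resistance gene driven by streptokinase promoter and grows in 40 µg/ml kanamycin; loss of luminescence reflects streptokinase promoter inhibition or plain growth inhibition; 0% = median of DMSO wells and 100% = positive control at its reference dose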; conditions: S. pyogenes SKKanGAS, kanamycin growth, 6 h, at 7.5 µM, active compounds read high

Row | SMILES | inhibition
1 | OC(CNCCc1ccc(Cl)cc1Cl)COc1ccccc1 (centres undefined) | 8.35%
2 | Cc1ccc(C2Nc3cccc4cccc(c34)N2)cc1 | 9.05%
3 | CC(c1cccnc1)N(CCN(C)C)C(=O)Nc1ccc(Cl)c(Cl)c1 (centres undefined) | -0.312%
4 | COc1ccccc1/C=N\Nc1cc(C)nc(-n2nc(C)cc2C)n1 | 101% (active)
5 | Cc1cccc(C(=O)Nc2ccccc2-c2nnn(CC(=O)Nc3ccc4c(c3)OCCO4)n2)c1 | 59.1% (active)
6 | CCOC(=O)C1(Cc2ccccc2C)CCCN(C(=O)CN2C(=O)CSC2=O)C1 (centres undefined) | 5.85%
7 | Cc1nn2c(NCCN(C)C)c3c(nc2c1-c1ccccc1)CCC3 | 6.41%
8 | COc1ccc(Cl)cc1NC(=O)CN(C)Cc1ccc(OC)c(OC)c1 | 19.7%
9 | N=c1ccn(CC(=O)NC(N)=O)c2ccccc12 | -5.02%
10 | CCOc1ccc2nc(NC(=O)CSc3nc4c(c(=O)n(C)c(=O)n4C)n3CC)sc2c1 | 4.34%
11 | Cc1nnc(SCC(=O)Nn2cnnc2)s1 | 4.69%
12 | CCOC(=O)c1cnc(-c2ccccc2)nc1Oc1ccc(C)cc1 | 20.4%
13 | COc1ccccc1CNS(=O)(=O)c1cc2c3c(c1)CCC(=O)N3CCC2 | -8.56%
14 | O=C(CN1C(=O)/C(=C\c2ccccc2F)SC1=S)Nc1nc2ccccc2s1 | 94.2% (active)
15 | CS(=O)(=O)c1ccc(-c2nnn(CC(=O)Nc3ccc4c(c3)OCCO4)n2)cc1 | -16.5%
16 | CN(CCO)c1ccc(/C=N/Nc2nncc3ccccc23)cc1 | 68.8% (active)
17 | O=C(/C=C/c1ccc(Cl)cc1)NCCCn1ccnc1 | -2.11%
18 | CN(c1cccc(NC(=O)Nc2ccc(Cl)cc2)c1)S(C)(=O)=O | -13.9%
19 | O=C(NNc1ccccc1Cl)C(O)(c1cccc(C(F)(F)F)c1)c1cccc(C(F)(F)F)c1 | 98.2% (active)
20 | O=C(O)CCC(=O)Nc1ccc(OCC2CCCO2)cc1 (centres undefined) | 1.88%
21 | O=C1c2ccccc2S(=O)(=O)c2cc(N3CCN(c4ccccn4)CC3)ccc21 | 14.1%
22 | CC(C)(C)Nc1nc(-c2ccccn2)nc2ccccc12 | 87.4% (active)
23 | CN(C)CCNC(=O)c1[nH]nc2c1CCc1ccccc1-2 | -5.17%
24 | OC(CNCC1CCCO1)Cn1c2ccc(Br)cc2c2cc(Br)ccc21 (centres undefined) | 52.3% (active)

Row | SMILES | inhibition
25 | Cc1ccc(S(=O)(=O)N2CC(C)N(S(C)(=O)=O)C2)cc1 (centres undefined) | -4.98%
26 | Cc1ccc(-c2ccc(=O)n(Cc3ccc(F)cc3Cl)n2)cc1 | 12.7%
27 | CCCC(CCC(=O)OC)(C(=O)OCC)c1csc(N)n1 (centres undefined) | -8.11%
28 | O=C1c2ccccc2C(=O)C1c1ccccc1F | 0.629%
29 | Oc1ccccc1C=NC1CCCCC1N=Cc1ccccc1O (centres undefined) | -8.77%
30 | COc1cccc(NS(=O)(=O)c2ccc(-c3coc(C)n3)cc2)c1 | 2.27%
31 | Oc1ccc(N=Nc2nccs2)c(O)c1 | 3.07%
32 | COc1ccccc1C(C)NC(=O)Cc1ccsc1 (centres undefined) | 5.44%
33 | CC(C)CCC(C)NC(=O)c1ccc2nccnc2c1 (centres undefined) | -6.24%
34 | CCCCCN(C(=O)CCC(=O)OCCOc1ccc(OC)cc1)c1c(N)n(CCCC)c(=O)[nH]c1=O | -3.52%
35 | Cc1cc(N=Nc2ccc3ccccc3c2)ccc1O | 81.9% (active)
36 | CN(c1ccccc1)S(=O)(=O)c1ccc(Cl)c(C(=O)NCCc2c[nH]c3ccccc23)c1 | 4.79%
37 | COc1ccc(-n2cc(-c3ccccc3)c3c(=S)nc[nH]c32)cc1 | 54.1% (active)
38 | Cc1ccc(OCCCCc2c(C)n[nH]c2C)cc1 | 87.2% (active)
39 | COc1ccc(-c2cc(=O)oc3cc(OC(C)C(=O)Nc4ccc(CN5CCOCC5)cc4)ccc23)cc1 (centres undefined) | 15.3%
40 | COc1ccccc1OCC(=O)Nc1c2c(nn1-c1ccc(F)cc1)CS(=O)(=O)C2 | 74.3% (active)
41 | COc1ccc(-c2oc3ncnc(NCCCO)c3c2-c2ccc(OC)cc2)cc1 | 33.4%
42 | O=C1Cc2ccccc2Sc2ccc(Cl)cc21 | 75% (active)
43 | CC(=O)Nc1ccc(NC(=O)CSc2ncnc3c2cnn3Cc2ccccc2)cc1 | 3.94%
44 | CN(Cc1ccccc1)C(=O)c1ccc(NC2=NC3CS(=O)(=O)CC3S2)cc1 (centres undefined) | -1.29%
45 | C=CCOc1cccc(C2C(C(=O)c3ccc(C)o3)=C(O)C(=O)N2c2nnc(C)s2)c1 (centres undefined) | 7.43%
46 | O=C(NC(=S)Nc1ccc(NC(=O)c2cccs2)cc1)c1ccc([N+](=O)[O-])cc1 | 6.3%
47 | CC1(C)CC2CC(C)(CN2c2ncnc3ccc(Br)cc23)C1 (centres undefined) | 18.3%
48 | COc1ccc2nc(NC(=O)NC3CCCCC3)sc2c1 | -5.74%

Row | SMILES | inhibition
49 | Cn1c(SCC(=O)Nc2ccc(Cl)cc2)nc(O)cc1=O | 112% (active)
50 | CCOC(=O)c1cnc(Nc2nc3ccccc3o2)nc1CSC(=S)N1CCCCC1 | 30.1%
51 | FC(F)(F)c1cc(-c2cccs2)nc(NCc2ccco2)n1 | -2.9%
52 | Cc1ccc2nc(Nc3ccccc3)cc(C)c2c1 | 0.508%
53 | N#Cc1c(-c2ccccc2)nc(SCc2cccc(C(F)(F)F)c2)[nH]c1=O | 67.4% (active)
54 | COCCCNC(=O)C1CC(=O)N(CCc2ccc(F)cc2)C1 (centres undefined) | 1.79%
55 | O=C(CCCO)N/N=C/c1cc(Br)ccc1O | -3.72%
56 | CCOc1ccc(C(=O)NC(=S)Nc2ccc(N3CCOCC3)c(Cl)c2)cc1[N+](=O)[O-] | 84% (active)
57 | Cc1noc(NS(=O)(=O)c2ccc(NC(=O)c3oc4ccc(F)cc4c3C)cc2)c1C | 25.3%
58 | O=C1NN(c2ccccc2)C(=O)/C1=C/c1ccc(-c2cccc(C(=O)O)c2)o1 | -2.46%
59 | O=C(O)c1cccnc1Sc1ncnc2sc3c(c12)CCC3 | -1.33%
60 | COC(=O)Cc1ccc(Oc2ncc(C(F)(F)F)cc2Cl)cc1 | -5.08%
61 | Cc1cc(C)c(C2C3=C(Nc4c2c(C)nn4-c2ccccn2)c2ccccc2C3=O)c(C)c1 (centres undefined) | 57.1% (active)
62 | CC(=O)Nc1ccc(Nc2ncnc3c2nnn3Cc2ccccc2Cl)cc1 | 1.15%
63 | CC(C)CC1(C(=O)NCc2ccccn2)C=CCN1C(=O)c1ccccc1 (centres undefined) | -5.95%
64 | COc1ccc2sc(N(CCCN(C)C)C(=O)c3ccc(S(=O)(=O)N(C)C4CCCCC4)cc3)nc2c1 | -0.457%
65 | CCCCC(=O)NNC(=S)NC(=O)C(c1ccccc1)c1ccccc1 | 85.9% (active)
66 | C=CCNC(=S)NNC(=O)c1cc(Cl)ccc1OC | 3.23%
67 | O=C(COC(=O)c1ccccc1SCC(=O)N1CCCC1)Nc1ccccc1OC(F)F | 34%
68 | CCOC(=O)C1(Cc2cccc(OC)c2)CCCN(C(=O)CCSC)C1 (centres undefined) | 1.89%
69 | CCC(CC)c1nnc(NC(=O)C2CCN(C(=O)c3ccco3)CC2)s1 | -3.32%
70 | NS(=O)(=O)c1ccc(CCNC(=O)CN2C(=O)c3ccccc3S2(=O)=O)cc1 | -2.59%
71 | CC(CNc1ccc([N+](=O)[O-])cc1)NC(=O)c1ccccc1Br (centres undefined) | -0.0993%
72 | O=C(CN1CCSCC1)N/N=C/c1ccc(F)cc1F | -4.84%

Row | SMILES | inhibition
73 | O=c1c([N+](=O)[O-])cc(C(F)(F)F)cn1Cc1cccc(Cl)c1 | -8.03%
74 | c1ccc2c(c1)OCC(CNc1ncnc3nc[nH]c13)O2 (centres undefined) | 0.403%
75 | O=C(Nc1cccc(-c2nc3ccccc3[nH]2)c1)c1ccc(C(=O)Nc2cccc(-c3nc4ccccc4[nH]3)c2)cc1 | 64% (active)
76 | CCN(CCn1cccn1)C(=O)CC1C(=O)NCCN1Cc1cccc(OC)c1OC (centres undefined) | -6.29%
77 | O=C(c1cc2c(s1)CCC2)N1CCN(c2ccccc2)CC1 | 3.4%
78 | Clc1ccc(C2CC(c3cccs3)n3ncnc3N2)cc1Cl (centres undefined) | -0.937%
79 | CCOC(=O)c1c(-c2ccccc2)oc2cc(Br)c(O)c(C=O)c12 | 56.9% (active)
80 | O=C(OCC(=O)c1c[nH]c2ccccc12)c1cccc(O)c1 | -11.7%
81 | CC1=CC=CN2C1=NC(=O)CC2(C)C(=O)N(CC(=O)NC1CCCC1)c1ccccc1C (centres undefined) | 1.46%
82 | COc1ccc(NC(=O)Nc2cccc3cccnc23)cc1 | -7.39%
83 | Cc1ccccc1N1CCN(C2CCCN(C(=O)c3ocnc3C)C2)CC1 (centres undefined) | -0.706%
84 | Cc1cc(Cl)c2oc(C(=O)NC(C)c3ccncn3)c(C)c2c1 (centres undefined) | -5.52%
85 | COc1cccc(/C(C)=N/Nc2ncc(Cl)cc2Cl)c1 | -4.25%
86 | C/C(=N\NC(=O)OC(C)(C)C)c1ccc[nH]1 | -6.42%
87 | COc1cccc(CN(C)CC2CCCN(CCc3ccc(Cl)cc3)C2)c1OC (centres undefined) | -0.785%
88 | CN(C(=O)Nc1ccc(Cl)cc1)n1cnc2ccccc2c1=O | 3.63%
89 | COc1ccccc1CNC(=O)CSc1nc(=O)n(Cc2ccncc2)c2c1CCC2 | 49.6% (active)
90 | CN1C(=O)C2(OCCCO2)c2cc(Cl)ccc21 | -1.28%
91 | COc1ccc2[nH]c3c(=O)n(Cc4ccco4)cnc3c2c1 | 17.1%
92 | Cn1c(=O)oc2cc(S(=O)(=O)NCCC(=O)NCc3ccccc3Cl)ccc21 | 2.05%
93 | CCOc1ccc(-c2n[nH]c(C)c2-c2ccccn2)c(O)c1 | -4.57%
94 | COCc1ccc(C(=O)NC2CC(C)(C)Cc3c2cnn3-c2ccc(C)cc2)o1 (centres undefined) | -6.03%

Reference: PubChem BioAssay AID1662 (Broad Institute, 2009)
